# Data reported in ChEMBL document CHEMBL1961873, “Compounds: GSK PKIS; Assays: Nanosyn kinase panel” (2012).
# Assays:
# [1] = molecular target: Sphingosine kinase 1 (Homo sapiens) (UniProt Q9NYA1); conditions: at 1 µM;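 also: mean SPHK1 inhibition value reported from the GSK PKIS kinase panel screen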
# [2] = molecular target: T1, Sphingosine kinase 2 (Homo sapiens) (UniProt Q9NRA0); conditions: at 0.1 µM
# T1 sequence (whole entry): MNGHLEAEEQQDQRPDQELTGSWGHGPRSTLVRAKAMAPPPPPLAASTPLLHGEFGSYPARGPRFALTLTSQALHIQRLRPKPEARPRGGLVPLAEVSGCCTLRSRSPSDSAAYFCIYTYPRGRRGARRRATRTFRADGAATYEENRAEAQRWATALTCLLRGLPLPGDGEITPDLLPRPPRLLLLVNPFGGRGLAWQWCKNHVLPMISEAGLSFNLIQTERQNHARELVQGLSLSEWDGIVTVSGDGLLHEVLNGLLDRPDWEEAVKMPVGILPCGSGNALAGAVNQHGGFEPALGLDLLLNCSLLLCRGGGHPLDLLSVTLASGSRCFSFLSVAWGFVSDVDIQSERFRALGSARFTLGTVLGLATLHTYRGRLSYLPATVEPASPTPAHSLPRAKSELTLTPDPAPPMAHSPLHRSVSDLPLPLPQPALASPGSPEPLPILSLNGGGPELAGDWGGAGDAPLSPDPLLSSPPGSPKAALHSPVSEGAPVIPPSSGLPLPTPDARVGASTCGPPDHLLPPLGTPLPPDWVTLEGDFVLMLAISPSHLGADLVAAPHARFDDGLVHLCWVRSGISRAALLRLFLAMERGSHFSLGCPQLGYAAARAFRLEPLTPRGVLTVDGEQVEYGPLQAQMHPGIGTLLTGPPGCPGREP
# [3] = molecular target: T1, Sphingosine kinase 2 (Homo sapiens); conditions: at 1 µM
# [4] = molecular target: Casein kinase II subunit alpha (Homo sapiens) (UniProt P68400); conditions: at 0.1 µM
# Chain of Casein kinase II subunit alpha (Homo sapiens) (P68400 whole entry, looked up): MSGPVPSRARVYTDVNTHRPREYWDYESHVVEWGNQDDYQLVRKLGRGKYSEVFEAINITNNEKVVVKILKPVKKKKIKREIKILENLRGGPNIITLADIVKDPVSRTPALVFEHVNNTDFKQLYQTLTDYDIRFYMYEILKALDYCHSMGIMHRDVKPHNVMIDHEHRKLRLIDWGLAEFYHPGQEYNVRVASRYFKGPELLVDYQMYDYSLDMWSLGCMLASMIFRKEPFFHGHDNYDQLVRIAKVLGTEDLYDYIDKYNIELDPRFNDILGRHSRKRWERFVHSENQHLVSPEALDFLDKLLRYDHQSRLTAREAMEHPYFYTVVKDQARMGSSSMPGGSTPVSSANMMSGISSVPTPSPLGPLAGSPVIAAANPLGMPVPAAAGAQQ
# [5] = molecular target: Casein kinase II subunit alpha (Homo sapiens) (UniProt P68400); conditions: at 1 µM
# [6] = molecular target: T2, Inhibitor of nuclear factor kappa-B kinase subunit alpha (Homo sapiens) (UniProt O15111); conditions: at 0.1 µM
# T2 sequence (whole entry): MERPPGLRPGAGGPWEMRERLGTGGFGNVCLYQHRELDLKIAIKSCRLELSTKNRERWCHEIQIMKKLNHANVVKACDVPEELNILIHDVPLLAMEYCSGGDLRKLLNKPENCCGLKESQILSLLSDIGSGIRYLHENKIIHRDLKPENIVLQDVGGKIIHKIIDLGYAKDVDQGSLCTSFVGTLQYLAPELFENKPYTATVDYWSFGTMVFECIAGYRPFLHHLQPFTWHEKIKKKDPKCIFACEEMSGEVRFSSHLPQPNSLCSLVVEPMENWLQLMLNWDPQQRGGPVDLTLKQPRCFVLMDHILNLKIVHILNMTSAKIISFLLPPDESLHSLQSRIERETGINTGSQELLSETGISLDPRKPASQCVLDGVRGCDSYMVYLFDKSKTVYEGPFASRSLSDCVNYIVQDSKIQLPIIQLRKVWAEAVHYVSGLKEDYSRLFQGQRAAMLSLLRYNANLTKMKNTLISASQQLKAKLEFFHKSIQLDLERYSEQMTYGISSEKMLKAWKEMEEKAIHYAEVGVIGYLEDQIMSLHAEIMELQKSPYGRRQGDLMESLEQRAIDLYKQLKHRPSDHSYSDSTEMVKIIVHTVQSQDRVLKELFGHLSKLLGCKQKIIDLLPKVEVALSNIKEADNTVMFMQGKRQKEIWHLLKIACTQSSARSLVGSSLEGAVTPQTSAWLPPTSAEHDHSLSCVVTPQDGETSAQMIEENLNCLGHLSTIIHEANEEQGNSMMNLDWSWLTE
# [7] = molecular target: T2, Inhibitor of nuclear factor kappa-B kinase subunit alpha (Homo sapiens); conditions: at 1 µM
# [8] = molecular target: T3, Inhibitor of nuclear factor kappa-B kinase subunit beta (Homo sapiens) (UniProt O14920); conditions: at 0.1 µM
# T3 sequence (whole entry): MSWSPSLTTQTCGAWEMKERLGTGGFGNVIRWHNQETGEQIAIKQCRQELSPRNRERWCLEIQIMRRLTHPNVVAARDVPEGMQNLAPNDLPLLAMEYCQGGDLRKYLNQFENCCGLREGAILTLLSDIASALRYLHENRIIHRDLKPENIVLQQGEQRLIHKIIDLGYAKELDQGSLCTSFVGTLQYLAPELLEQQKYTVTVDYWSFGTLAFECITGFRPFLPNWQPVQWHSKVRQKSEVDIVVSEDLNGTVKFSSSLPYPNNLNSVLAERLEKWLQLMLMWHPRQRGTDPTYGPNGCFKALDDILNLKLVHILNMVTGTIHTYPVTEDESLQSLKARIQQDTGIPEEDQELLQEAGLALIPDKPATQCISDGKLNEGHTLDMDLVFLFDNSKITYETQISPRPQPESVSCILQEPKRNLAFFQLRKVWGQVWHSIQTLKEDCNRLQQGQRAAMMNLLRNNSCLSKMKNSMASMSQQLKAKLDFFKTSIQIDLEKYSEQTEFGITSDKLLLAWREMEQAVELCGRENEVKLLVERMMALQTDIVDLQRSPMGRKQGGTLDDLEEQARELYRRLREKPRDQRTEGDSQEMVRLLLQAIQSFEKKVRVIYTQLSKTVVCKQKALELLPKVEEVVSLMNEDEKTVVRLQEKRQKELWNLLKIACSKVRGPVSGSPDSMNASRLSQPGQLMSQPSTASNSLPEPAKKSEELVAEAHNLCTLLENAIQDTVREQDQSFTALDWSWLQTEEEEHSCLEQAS
# [9] = molecular target: T3, Inhibitor of nuclear factor kappa-B kinase subunit beta (Homo sapiens); conditions: at 1 µM
# [10] = molecular target: T4, Inhibitor of nuclear factor kappa-B kinase subunit epsilon (Homo sapiens) (UniProt Q14164); conditions: at 0.1 µM
# T4 sequence (whole entry): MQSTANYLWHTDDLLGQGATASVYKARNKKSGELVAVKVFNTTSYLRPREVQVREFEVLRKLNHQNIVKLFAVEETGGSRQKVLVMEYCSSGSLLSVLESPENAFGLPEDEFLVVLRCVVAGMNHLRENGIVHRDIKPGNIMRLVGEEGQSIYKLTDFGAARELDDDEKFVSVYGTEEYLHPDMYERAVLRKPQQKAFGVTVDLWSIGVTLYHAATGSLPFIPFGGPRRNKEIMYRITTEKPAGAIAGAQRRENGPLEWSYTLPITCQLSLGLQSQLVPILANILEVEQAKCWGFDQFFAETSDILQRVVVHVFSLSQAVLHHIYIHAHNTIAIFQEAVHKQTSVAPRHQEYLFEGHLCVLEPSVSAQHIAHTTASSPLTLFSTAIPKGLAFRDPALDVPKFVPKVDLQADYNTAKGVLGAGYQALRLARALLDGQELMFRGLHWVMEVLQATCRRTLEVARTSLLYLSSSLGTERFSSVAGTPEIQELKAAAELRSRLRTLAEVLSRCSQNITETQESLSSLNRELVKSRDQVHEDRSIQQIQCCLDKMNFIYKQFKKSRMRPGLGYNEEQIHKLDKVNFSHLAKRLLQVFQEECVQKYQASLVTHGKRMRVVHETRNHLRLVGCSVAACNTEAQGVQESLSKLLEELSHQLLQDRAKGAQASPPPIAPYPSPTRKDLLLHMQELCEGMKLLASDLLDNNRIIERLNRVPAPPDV
# [11] = molecular target: T4, Inhibitor of nuclear factor kappa-B kinase subunit epsilon (Homo sapiens); conditions: at 1 µM
# [12] = molecular target: T5, Serine/threonine-protein kinase Nek1 (Homo sapiens) (UniProt Q96PY6); conditions: at 0.1 µM
# T5 sequence (whole entry): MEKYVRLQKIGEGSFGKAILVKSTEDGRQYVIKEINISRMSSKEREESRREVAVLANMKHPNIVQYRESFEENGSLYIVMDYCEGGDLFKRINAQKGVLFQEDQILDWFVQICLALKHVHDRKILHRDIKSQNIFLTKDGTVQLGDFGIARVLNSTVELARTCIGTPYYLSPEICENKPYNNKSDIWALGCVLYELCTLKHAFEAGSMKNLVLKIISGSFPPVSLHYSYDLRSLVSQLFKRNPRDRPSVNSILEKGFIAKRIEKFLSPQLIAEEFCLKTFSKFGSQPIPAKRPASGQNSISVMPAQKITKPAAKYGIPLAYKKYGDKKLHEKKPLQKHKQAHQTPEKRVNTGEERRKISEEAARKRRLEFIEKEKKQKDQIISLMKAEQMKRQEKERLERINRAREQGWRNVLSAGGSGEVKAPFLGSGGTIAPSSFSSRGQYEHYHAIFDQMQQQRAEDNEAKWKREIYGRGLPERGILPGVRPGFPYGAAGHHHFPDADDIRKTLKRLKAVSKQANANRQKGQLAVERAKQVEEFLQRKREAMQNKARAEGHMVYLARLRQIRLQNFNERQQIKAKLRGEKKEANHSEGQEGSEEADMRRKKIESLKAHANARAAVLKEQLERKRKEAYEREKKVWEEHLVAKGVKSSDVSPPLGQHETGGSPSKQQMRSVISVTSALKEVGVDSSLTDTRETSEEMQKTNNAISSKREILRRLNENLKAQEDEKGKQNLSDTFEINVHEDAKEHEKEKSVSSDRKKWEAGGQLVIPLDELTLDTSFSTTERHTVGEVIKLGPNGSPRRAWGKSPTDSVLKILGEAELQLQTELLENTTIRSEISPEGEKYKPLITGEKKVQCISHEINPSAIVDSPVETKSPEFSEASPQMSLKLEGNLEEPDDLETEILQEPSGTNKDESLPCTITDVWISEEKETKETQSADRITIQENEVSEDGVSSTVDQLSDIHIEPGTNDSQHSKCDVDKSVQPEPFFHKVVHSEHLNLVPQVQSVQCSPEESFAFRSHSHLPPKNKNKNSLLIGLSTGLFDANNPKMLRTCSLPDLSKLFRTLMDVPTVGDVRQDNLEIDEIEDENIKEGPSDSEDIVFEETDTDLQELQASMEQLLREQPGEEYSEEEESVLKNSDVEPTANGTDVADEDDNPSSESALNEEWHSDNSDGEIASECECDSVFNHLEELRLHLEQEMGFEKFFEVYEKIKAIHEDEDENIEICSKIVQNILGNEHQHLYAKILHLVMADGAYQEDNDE
# [13] = molecular target: T5, Serine/threonine-protein kinase Nek1 (Homo sapiens); conditions: at 1 µM
# [14] = molecular target: T6, Serine/threonine-protein kinase Nek2 (Homo sapiens) (UniProt P51955); conditions: at 0.1 µM
# T6 sequence (whole entry): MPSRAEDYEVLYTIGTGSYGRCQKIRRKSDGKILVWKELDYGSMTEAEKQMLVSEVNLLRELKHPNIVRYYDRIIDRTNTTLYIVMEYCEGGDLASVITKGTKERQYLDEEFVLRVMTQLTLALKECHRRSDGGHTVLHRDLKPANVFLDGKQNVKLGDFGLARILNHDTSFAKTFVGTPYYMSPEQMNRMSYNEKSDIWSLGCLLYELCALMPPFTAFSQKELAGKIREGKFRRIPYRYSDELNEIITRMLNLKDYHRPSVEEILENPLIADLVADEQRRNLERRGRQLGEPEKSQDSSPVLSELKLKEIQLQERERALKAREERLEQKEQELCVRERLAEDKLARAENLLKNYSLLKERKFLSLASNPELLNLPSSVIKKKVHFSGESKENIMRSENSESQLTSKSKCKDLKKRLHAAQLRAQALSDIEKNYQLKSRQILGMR
# [15] = molecular target: T6, Serine/threonine-protein kinase Nek2 (Homo sapiens); conditions: at 1 µM
# [16] = molecular target: Serine/threonine-protein kinase Nek6 (Homo sapiens) (UniProt Q9HC98); conditions: at 0.1 µM
# Chain of Serine/threonine-protein kinase Nek6 (Homo sapiens) (Q9HC98 whole entry): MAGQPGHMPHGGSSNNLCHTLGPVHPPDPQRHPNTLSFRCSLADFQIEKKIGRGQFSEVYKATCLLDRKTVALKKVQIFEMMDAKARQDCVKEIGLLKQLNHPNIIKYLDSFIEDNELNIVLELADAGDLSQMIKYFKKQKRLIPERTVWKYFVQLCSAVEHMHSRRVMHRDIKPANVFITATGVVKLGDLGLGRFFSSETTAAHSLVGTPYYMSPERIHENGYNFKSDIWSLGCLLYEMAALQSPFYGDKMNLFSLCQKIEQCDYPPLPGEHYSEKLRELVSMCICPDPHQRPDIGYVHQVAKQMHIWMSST
# [17] = molecular target: Serine/threonine-protein kinase Nek6 (Homo sapiens) (UniProt Q9HC98); conditions: at 1 µM
# [18] = molecular target: Serine/threonine-protein kinase Nek7 (Homo sapiens) (UniProt Q8TDX7); conditions: at 0.1 µM
# Chain of Serine/threonine-protein kinase Nek7 (Homo sapiens) (Q8TDX7 whole entry, looked up): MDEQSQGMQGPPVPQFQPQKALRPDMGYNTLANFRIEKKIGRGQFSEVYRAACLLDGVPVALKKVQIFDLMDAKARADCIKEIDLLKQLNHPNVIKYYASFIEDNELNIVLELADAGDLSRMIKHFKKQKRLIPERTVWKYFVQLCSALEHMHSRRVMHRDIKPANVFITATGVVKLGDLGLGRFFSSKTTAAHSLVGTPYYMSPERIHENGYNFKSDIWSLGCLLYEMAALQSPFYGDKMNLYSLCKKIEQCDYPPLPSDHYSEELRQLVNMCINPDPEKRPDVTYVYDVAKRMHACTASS
# [19] = molecular target: Serine/threonine-protein kinase Nek7 (Homo sapiens) (UniProt Q8TDX7); conditions: at 1 µM
# [20] = molecular target: T7, Serine/threonine-protein kinase Nek9 (Homo sapiens) (UniProt Q8TD19); conditions: at 0.1 µM;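 also: reported value is the mean percent inhibition of NEK9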
# T7 sequence (whole entry): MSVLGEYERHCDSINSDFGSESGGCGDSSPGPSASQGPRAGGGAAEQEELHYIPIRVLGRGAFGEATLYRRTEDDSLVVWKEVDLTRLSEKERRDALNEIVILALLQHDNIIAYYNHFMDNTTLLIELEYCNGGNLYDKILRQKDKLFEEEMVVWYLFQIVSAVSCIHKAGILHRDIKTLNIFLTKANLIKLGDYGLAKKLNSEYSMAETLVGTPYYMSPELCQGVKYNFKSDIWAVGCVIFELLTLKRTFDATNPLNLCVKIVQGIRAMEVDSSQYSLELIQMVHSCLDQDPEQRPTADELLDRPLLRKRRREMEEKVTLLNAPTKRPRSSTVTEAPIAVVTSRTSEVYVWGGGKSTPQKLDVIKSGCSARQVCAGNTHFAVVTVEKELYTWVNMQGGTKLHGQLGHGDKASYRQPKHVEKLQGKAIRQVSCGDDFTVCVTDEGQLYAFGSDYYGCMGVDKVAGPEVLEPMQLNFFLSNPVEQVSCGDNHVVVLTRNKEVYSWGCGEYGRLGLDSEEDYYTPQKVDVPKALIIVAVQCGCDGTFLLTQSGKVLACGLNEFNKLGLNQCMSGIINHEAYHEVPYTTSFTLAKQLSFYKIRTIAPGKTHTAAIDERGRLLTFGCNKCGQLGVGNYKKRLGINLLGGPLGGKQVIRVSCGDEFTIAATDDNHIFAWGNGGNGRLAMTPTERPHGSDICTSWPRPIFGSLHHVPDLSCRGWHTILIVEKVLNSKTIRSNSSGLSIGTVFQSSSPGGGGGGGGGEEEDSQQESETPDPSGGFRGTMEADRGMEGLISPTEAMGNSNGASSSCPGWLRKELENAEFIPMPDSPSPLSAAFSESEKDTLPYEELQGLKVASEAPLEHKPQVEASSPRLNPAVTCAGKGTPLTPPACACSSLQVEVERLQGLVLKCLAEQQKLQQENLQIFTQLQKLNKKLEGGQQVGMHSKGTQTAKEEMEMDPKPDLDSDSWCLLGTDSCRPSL
# Chain of Sphingosine kinase 1 (Homo sapiens) (Q9NYA1 whole entry): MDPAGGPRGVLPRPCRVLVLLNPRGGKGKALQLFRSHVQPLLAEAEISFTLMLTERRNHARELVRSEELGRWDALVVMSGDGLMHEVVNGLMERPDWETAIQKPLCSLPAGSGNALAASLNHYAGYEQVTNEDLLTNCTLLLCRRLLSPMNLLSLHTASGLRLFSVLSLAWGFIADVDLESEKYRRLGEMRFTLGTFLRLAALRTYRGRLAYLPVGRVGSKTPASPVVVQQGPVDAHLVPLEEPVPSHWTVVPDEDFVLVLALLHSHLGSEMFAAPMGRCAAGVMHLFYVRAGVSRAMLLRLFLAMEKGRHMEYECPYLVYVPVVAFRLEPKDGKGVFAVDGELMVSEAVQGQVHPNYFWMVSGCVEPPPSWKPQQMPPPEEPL
compound,measurement,setting,value
NC(=O)c1cccc(Nc2nccc(Nc3cccc4[nH]ncc34)n2)c1,inhibition,[1],-1.98%
same,inhibition,[2],-0.9%
same,inhibition,[3],0.58%
same,inhibition,[4],-0.25%
same,inhibition,[5],3.56%
same,inhibition,[6],7.29%
same,inhibition,[7],41%
same,inhibition,[8],-0.17%
same,inhibition,[9],17.4%
same,inhibition,[10],-3.38%
same,inhibition,[11],21.4%
same,inhibition,[12],0.79%
same,inhibition,[13],8.86%
same,inhibition,[14],-3.63%
same,inhibition,[15],-1.96%
same,inhibition,[16],-4.36%
same,inhibition,[17],-2.96%
same,inhibition,[18],-1.67%
same,inhibition,[19],-3.47%
same,inhibition,[20],-0.63%
